High-throughput results (PubChem)
DENV2 CPE rescue: inhibitors of DENV2 cytopathic effect | AID 651640 | DENV2-infected cells, cytopathic effect rescue, plate reader | CPE inhibition, % at 9.99 µM | 1.7% of 350,000 active; in the data active means CPE inhibition above about 20%, passing the limit was not always enough; inconclusive means no clear call, values can overlap the other calls; tested in BHK-21 cells
Statin myotox sup: suppression of simvastatin myotoxicity; rescue of ATP level, % at 7.49 µM; C2C12 myotubes + simvastatin, ATP luminescence, 48 h; scaled: DMSO 0, geranylgeraniol control 100; 0.78% of 330,000 active;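 active means mean ATP rescue above about 67%, or every replicate alone reaching that limit, limit read from the data, passing the limit was not always enough; inconclusive means no clear call, values can overlap the other calls; inactive means mean under the limit and some replicate under it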;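 further: myotubes were challenged with 10 µM simvastatin during compound exposure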
PvdQ acylase: blocks Pseudomonas aeruginosa PvdQ acylase activity. purified PvdQ acylase, fluorescence plate reader. inhibition, % at 10 µM. 0.063% of 340,000 active; in the data active means inhibition above about 30%, passing the limit was not always enough; inconclusive means no clear call, values can overlap the other calls
PGC1a acetyl inh: lowers PGC1a acetylation signal in U2OS cells | inhibition, % at 15.6 µM | AlphaScreen anti-acetyl-lysine; with virally co-expressed GCN5 acetyltransferase | 0.17% of 350,000 active;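 active means every replicate shows inhibition of at least 40%; inconclusive means mean inhibition at least 40% but some replicate below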
miR122 inh: miR-122 inhibition in Huh7 cells | Huh7 miR-122 Renilla luciferase sensor, 48 h; neutral wells = 0, positive control = 100 | activation (reporter increase), % at 12.5 µM | 0.3% of 340,000 active | AID 602342;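 active means mean replicate activation score at least 90 and every replicate individually at or above 90; inconclusive means only one of the two criteria met; inactive means neither criterion met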;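 further: higher luciferase means less miR-122 activity so hits act as miR-122 inhibitors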
Of the large screens only hits and unclear results are named; the others gave an inactive call; ! = not confirmed by another sample; [ ] = another dose, or the depositor's remark. Shown are actives, neighbours in structure and some others; about 2.2% of the full set was active somewhere.

C[C@@H]1CCCCO[C@@H](CN(C)Cc2ccc(Cl)c(Cl)c2)[C@H](C)CN([C@@H](C)CO)C(=O)c2cc(NC(=O)Cc3ccccc3)ccc2O1	Statin myotox sup 106 (no result: PvdQ acylase, PGC1a acetyl inh)
CN(C)C(=O)c1cccc(-c2ccc3n(c2=O)C[C@H]2[C@H](CO)[C@@H](C(=O)NCC(F)(F)F)[C@@H]3N2C)c1	none (no result: PvdQ acylase, PGC1a acetyl inh, miR122 inh)
C[C@H]1CN([C@@H](C)CO)C(=O)c2cc(NC(=O)Nc3ccc4c(c3)OCO4)ccc2O[C@H]1CN(C)S(=O)(=O)c1ccc(Cl)cc1	none (no result: Statin myotox sup, PvdQ acylase)
O=C(Nc1ccc(Cl)cc1)N[C@H]1CC[C@@H](CCn2cc(-c3ccccc3F)nn2)O[C@@H]1CO	none (no result: PvdQ acylase, miR122 inh)
C[C@H](CO)N1C[C@H](C)[C@@H](CN(C)Cc2ccncc2)Oc2c(NS(=O)(=O)c3cccs3)cccc2C1=O	DENV2 CPE rescue 33.8!
O=C(C[C@@H]1CC[C@H]2[C@@H](COC[C@H](O)CN2Cc2cc(F)ccc2F)O1)NCc1ccccc1	none (no result: PvdQ acylase)
CCOC(=O)c1c(C)[nH]c(C(=O)OCC(=O)N(CC)c2c(N)n(Cc3ccccc3)c(=O)[nH]c2=O)c1C	none
CN(C)C(=O)C[C@H]1CC[C@@H]2[C@H](COC[C@@H](O)CN2S(=O)(=O)c2ccccc2)O1	none (no result: PvdQ acylase)
Cc1noc(C)c1NC(=O)Nc1ccc2c(c1)C(=O)N([C@@H](C)CO)C[C@H](C)[C@H](CN(C)Cc1ccccc1)O2	DENV2 CPE rescue 23 (no result: PvdQ acylase, PGC1a acetyl inh)
C[C@@H]1CCCCO[C@@H](CN(C)C)[C@H](C)CN([C@@H](C)CO)C(=O)c2cc(NC(=O)Nc3ccc4c(c3)OCO4)ccc2O1	none (no result: PvdQ acylase)
O=C(CSc1nc2c(oc3ccccc32)c(=O)n1CC1CCCO1)NCc1ccccc1 (centres undefined)	DENV2 CPE rescue 72
O=C1C(=C(c2ccccc2)c2ccccc2)Nc2ccccc21	Statin myotox sup 100 (no result: DENV2 CPE rescue)
Cc1ccc(S(=O)(=O)NCC(=O)OCC(=O)N(Cc2ccccc2)C(C)(C)C)cc1	DENV2 CPE rescue 93 (no result: Statin myotox sup, PGC1a acetyl inh, miR122 inh)
Cc1cc(O)c2c(c1)C(=O)c1cccc(O)c1C2=O	none (no result: Statin myotox sup, PvdQ acylase, PGC1a acetyl inh, miR122 inh)
CC(=O)c1ccc(NC(=O)c2ccc(C)c(S(=O)(=O)N3CCOCC3)c2)cc1	none (no result: PGC1a acetyl inh)
CCOC(=O)C1CCN(C(=O)c2cccc(NC3=NC4CS(=O)(=O)CC4S3)c2)CC1 (centres undefined)	none
COCCNC(=O)C[C@@H]1CC[C@H]2[C@@H](COc3ccc(NC(C)=O)cc3C(=O)N2C)O1	miR122 inh 183.3[16.7 µM] (no result: PvdQ acylase)
COc1ccccc1NC(=O)CCCc1nc(-c2ccc(OC)c(OC)c2)no1	none
CCC(=O)Nc1ccc2c(c1)C(=O)N(C)C[C@@H](OC)[C@@H](C)CN(C(=O)c1cnccn1)[C@@H](C)CO2	DENV2 CPE rescue 29 (no result: PvdQ acylase, miR122 inh)
OC(c1ccccc1)(c1ccccc1)C1CCN(CCCOc2cccc(F)c2)CC1	DENV2 CPE rescue 56 (no result: Statin myotox sup, PvdQ acylase, PGC1a acetyl inh, miR122 inh)
CC(C)CC#Cc1ccc([C@@H]2[C@@H](CO)N3CCCCN(S(=O)(=O)Cc4ccccc4)C[C@@H]23)cc1	DENV2 CPE rescue 21.7 (no result: Statin myotox sup, PvdQ acylase)
Cc1ccccc1C(=O)NCc1nnc(SCC(=O)N2CCN(c3ccccc3)CC2)n1C	Statin myotox sup 101 (no result: DENV2 CPE rescue)
NC(=S)N/N=C/c1ccc(-c2cccc([N+](=O)[O-])c2)o1	none (no result: DENV2 CPE rescue, Statin myotox sup)
CO[C@H]1CN(C)C(=O)c2cc(NC(=O)NC3CCCCC3)ccc2OC[C@H](C)N(C)C[C@@H]1C	none (no result: PvdQ acylase, miR122 inh)
C[C@@H]1CN([C@@H](C)CO)C(=O)c2cccc(NS(=O)(=O)c3cccs3)c2O[C@@H]1CN(C)Cc1ccc(Oc2ccccc2)cc1	none (no result: PvdQ acylase)
CCc1cc(Cn2nc(-c3ccccc3C)cc2C(=O)O)on1	DENV2 CPE rescue 25 (no result: PGC1a acetyl inh)
Cc1ccc(CNC(=O)c2ccc3c(=O)[nH]c4c(C(=O)NCC5CCCO5)sc(=S)n4c3c2)cc1 (centres undefined)	none
C[C@H]1CN([C@@H](C)CO)C(=O)CCCn2cc(nn2)CO[C@@H]1CN(C)C(=O)Nc1ccc(F)cc1	DENV2 CPE rescue 44! (no result: PvdQ acylase)
CC(=O)N1CCN(c2ccc(NC(=O)c3ccco3)cc2Cl)CC1	none
COc1ccc(N2C(=O)N3[C@H](c4cccc(C)c4)[C@@H]4C(=O)N(Cc5ccccc5)C(=O)[C@@H]4[C@]3(Cc3ccccc3)C2=O)cc1	DENV2 CPE rescue 82.1 (no result: Statin myotox sup, PvdQ acylase, PGC1a acetyl inh, miR122 inh)
CC(Sc1nc2ncc(Cl)cc2[nH]1)C(=O)c1c(N)n(C)c(=O)n(C)c1=O (centres undefined)	none
Cc1cc(C)nc(N(C#N)Cc2ccc([N+](=O)[O-])cc2)n1	PvdQ acylase 49
COc1ccc(-c2nc(SCC(=O)Nc3cccc(S(N)(=O)=O)c3)n[nH]2)cc1	none
C[C@@H]1CN([C@@H](C)CO)C(=O)c2cccc(NC(=O)Nc3ccccc3)c2O[C@H]1CN(C)C(=O)NC1CCCCC1	none (no result: PvdQ acylase)
CC(=O)OC1CC(n2ccc(NC(=O)c3ccccc3)nc2=O)OC1CO (centres undefined)	Statin myotox sup 128 (no result: DENV2 CPE rescue)
C[C@@H](NC(=O)C[C@@H]1CC[C@@H]2[C@H](COC[C@@H](O)CN2C(=O)Nc2cc(Cl)cc(Cl)c2)O1)c1ccccc1	none (no result: PvdQ acylase)
COc1ccc(NC(=O)N(C)C[C@H]2OCCCC[C@@H](C)Oc3ccc(NS(C)(=O)=O)cc3C(=O)N([C@H](C)CO)C[C@H]2C)cc1	DENV2 CPE rescue 95 (no result: Statin myotox sup, PvdQ acylase)
CNC(=O)C[C@@H]1CC[C@H]2[C@@H](COc3ccc(NC(=O)c4ccc(OC)cc4)cc3C(=O)N2C)O1	DENV2 CPE rescue 63.5 (no result: PvdQ acylase)
COc1ccc2c3c(n(C)c2c1)[C@@H](CO)NCC31CN(C(=O)c2cccc(F)c2)C1	none (no result: Statin myotox sup, PvdQ acylase, miR122 inh)
CCOc1ccc2oc(C(=O)NCC3CCCO3)c(C)c2c1 (centres undefined)	DENV2 CPE rescue 64.2
C[C@H](CO)N1C[C@H](C)[C@H](CN(C)S(=O)(=O)c2ccc(F)cc2)OCCCC[C@H](C)Oc2ccc(NC(=O)Nc3ccc4c(c3)OCO4)cc2C1=O	none (no result: Statin myotox sup, PvdQ acylase)
CCc1nnc(NC(=O)CSc2nnc(-c3ccc(NS(=O)(=O)c4ccccc4)cc3)o2)s1	DENV2 CPE rescue 26, Statin myotox sup 108
COc1cc(C)ccc1OCc1cc(C(=O)NCCN2CCCC(O)C2)no1 (centres undefined)	DENV2 CPE rescue 62
COc1ccccc1CNC(=O)Nc1cccs1	none (no result: DENV2 CPE rescue, Statin myotox sup)
CCOC(=O)c1cnc2c(-c3ccc(Cl)cc3)c(C)nn2c1N	Statin myotox sup 87 (no result: DENV2 CPE rescue)
Cc1c(C(=O)Nc2cnccn2)oc2ccccc12	none
C[C@H](CO)N1C[C@H](C)[C@H](CN(C)Cc2ccccc2)Oc2cc(C#Cc3ccccn3)ccc2S1(=O)=O	DENV2 CPE rescue inconclusive (no result: PvdQ acylase)
CCC(=O)Nc1ccc(NC(=O)c2oc3ccccc3c2C)cc1	DENV2 CPE rescue 40
O=C(NCCCN1CCCCC1)c1ccc2c(c1)NC(=O)C(N1CCCCC1)S2 (centres undefined)	none (no result: DENV2 CPE rescue, Statin myotox sup)
